Assay results: PubChem BioAssay AID652154 (Broad Institute, 2013)
The whole screen tested about 360,000 compounds, of which about 4,200 (1.2%) were called active.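 The calls were made as follows: active = mean replicate inhibition at least 60% with every replicate also reaching 60%; inconclusive = only one of the two criteria is met; inactive = mean below 60% and not all replicates reaching 60%.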 The list comes from a sample in which actives are over-represented; it also holds similar structures and randomly drawn compounds.

assay: inhibitors of PAX8-driven TPO luciferase reporter, primary screen, RMG-I cells, single concentration (AID 652154); conditions: SteadyGlo, 24 h, at 12.6 µM, hits give high values;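 also: luciferase light reporting Pax8 driven TPO promoter activity; plate controls were median of neutral control wells for no effect and mitoxantrone controls for full effect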

Structure (SMILES)	inhibition
Cc1ccccc1OS(=O)(=O)c1cccc([N+](=O)[O-])c1	-23.3% (inactive)
C[C@H](CO)N1C[C@H](C)[C@H](CN(C)C(=O)NC2CCCCC2)OCCCC[C@H](C)Oc2ccc(NC(=O)Nc3ccc4c(c3)OCO4)cc2C1=O	29.3% (inactive)
C[C@H]1CN([C@@H](C)CO)C(=O)c2cccc(NS(=O)(=O)c3cn(C)cn3)c2O[C@@H]1CN(C)C(=O)Nc1ccc(F)cc1	-9.83% (inactive)
O=C([C@H]1[C@H](CO)[C@H]2Cn3c(ccc(C4=CCCC4)c3=O)[C@@H]1N2C(=O)c1ccncc1)N1CCCCC1	0.28% (inactive)
CCCNC(=O)Nc1ccc2c(c1)C(=O)N(C)C[C@@H](OC)[C@H](C)CN(C(=O)C1CCCCC1)[C@H](C)CO2	12.3% (inactive)
C[C@@H]1CCCCO[C@H](CN(C)CC2CCCCC2)[C@H](C)CN([C@H](C)CO)C(=O)c2cc(NC(=O)Nc3ccc(F)cc3)ccc2O1	69.8% (active)
CCCNC(=O)N1[C@@H]2c3ccc(-c4ccccc4OC)c(=O)n3C[C@H]1[C@H](CO)[C@H]2C(=O)N(C)C	-4.26% (inactive)
CO[C@@H]1CN(C)C(=O)c2ccc(NC(=O)Nc3c(C)noc3C)cc2OC[C@H](C)N(CC2CC2)C[C@H]1C	4.7% (inactive)
Cc1ccc(S(=O)(=O)Nc2ccc3c(c2)C(=O)N([C@H](C)CO)C[C@@H](C)[C@@H](CN(C)C(=O)CCC(F)(F)F)OCCCC[C@@H](C)O3)cc1	-2.28% (inactive)
CC(C)NC(=O)Nc1ccc2c(c1)C(=O)N([C@@H](C)CO)C[C@@H](C)[C@H](CN(C)Cc1ccc(Cl)c(Cl)c1)OCCCC[C@H](C)O2	38% (inactive)
S=c1[nH]nc(-c2cccs2)n1/N=C/c1cn(-c2ccccc2)nc1-c1ccc(Cl)cc1	3.55% (inactive)
COc1cc(/C=N/Nc2ccc(C)cc2)cc(Br)c1O	-15% (inactive)
O=S(=O)([N-]c1nc2ccccc2nc1-[n+]1ccc(Cc2ccccc2)cc1)c1ccc(Br)s1	70.9% (active)
C[C@@H]1CN([C@H](C)CO)C(=O)Cc2cc(NC(=O)CCN3CCOCC3)ccc2O[C@@H]1CN(C)S(C)(=O)=O	-16.5% (inactive)
COc1ccc(S(=O)(=O)N(C)C[C@H]2OCCCC[C@H](C)Oc3ccc(NS(=O)(=O)c4ccc(F)cc4)cc3C(=O)N([C@@H](C)CO)C[C@@H]2C)cc1	75.4% (active)
CC(=O)N1CCOc2ccc(S(=O)(=O)N3CCN(c4cccc(C(F)(F)F)c4)CC3)cc21	92.2% (active)
CCOc1ccc(C(CC(=O)O)n2cnnn2)cc1OC (stereo unspecified)	7.25% (inactive)
COCC(=O)Nc1ccc2c(c1)C(=O)N(C)C[C@H](OC)[C@@H](C)CN(CC1CC1)[C@@H](C)CO2	-3.11% (inactive)
CCNC(=O)[C@H]1[C@H](CO)[C@H]2Cn3c(ccc(-c4ccc(OC)cc4)c3=O)[C@H]2N1Cc1ccccc1	21.7% (inactive)
C[C@@H]1CN([C@@H](C)CO)C(=O)Cc2cc(NC(=O)CCN3CCOCC3)ccc2O[C@@H]1CN(C)CC1CC1	-46.4% (inactive)
COc1cccc(S(=O)(=O)N(C)C[C@@H]2Oc3cc(C4=CCCCC4)ccc3S(=O)(=O)N([C@H](C)CO)C[C@H]2C)c1	65.8% (active)
CN(C)CCNC(=O)c1cccc(-c2cnc3c(NC=O)cc(-c4cccc(C(F)(F)F)c4)cn23)c1	109% (active)
COc1ccc(-c2nc3ccc(Br)cn3c2Cc2ccc(C)cc2)cc1OC	-53.2% (inactive)
COc1ccc(CNC(=O)CN2C(=O)c3ccccc3S2(=O)=O)cc1	75.6% (active)
Cc1ccccc1S(=O)(=O)NCC[C@@H]1CC[C@H](NC(=O)C2CCC2)[C@@H](CO)O1	6.58% (inactive)
COc1ccc(S(=O)(=O)Nc2ccc3c(c2)C(=O)N([C@@H](C)CO)C[C@@H](C)[C@H](CN(C)C(=O)CCC(F)(F)F)OCCCC[C@H](C)O3)cc1	6.54% (inactive)

Structure (SMILES)	inhibition
CC1Cc2ccccc2N1C(=O)CSc1nnc(C2CC2)n1C (stereo unspecified)	78.3% (active)
C[C@H]1CN([C@@H](C)CO)C(=O)c2cccc(NC(=O)Nc3ccc(C(F)(F)F)cc3)c2O[C@H]1CN(C)C(=O)NC1CCCCC1	92.2% (active)
COc1ccc(NC(=O)Nc2ccc3c(c2)C(=O)N([C@H](C)CO)C[C@H](C)[C@H](CN(C)S(=O)(=O)c2ccc(Cl)cc2)OCCCC[C@H](C)O3)cc1	26.6% (inactive)
COc1ccc2c3c([nH]c2c1)[C@H](CO)N(C(=O)C1CCCCC1)CC31CCN(C(=O)c2ccncc2)CC1	3.94% (inactive)
O=C(Nc1ccccc1F)N1CC(=O)N2[C@H](C1)[C@@H](c1ccc(C#CC3CC3)cc1)[C@@H]2CO	-14.6% (inactive)
COC(=O)CSc1nnc(NC(=O)CCc2ccccc2)s1	-0.955% (inactive)
COc1ccccc1-n1c(SCC(=O)Nc2cccc(C(=O)O)c2)nnc1-c1ccccc1O	19% (inactive)
C[C@H]1CN([C@@H](C)CO)C(=O)Cc2cc(NC(=O)NC3CCCCC3)ccc2O[C@H]1CN(C)S(=O)(=O)c1cccs1	11.1% (inactive)
COc1ccccc1-c1cn(CC[C@H]2CC[C@@H](NC(=O)Cc3ccccn3)[C@@H](CO)O2)nn1	-1.82% (inactive)
Cc1cccc(NC(=O)C2CCN(S(=O)(=O)c3cccc4cccnc34)CC2)c1	11.9% (inactive)
COc1ccc(N2CCN(S(=O)(=O)c3ccc4c(c3)N(C(C)=O)CCO4)CC2)cc1	3.96% (inactive)
CC(C)NC(=O)N(C)C[C@H]1OCCCC[C@H](C)Oc2ccc(NC(=O)Nc3ccc(C(F)(F)F)cc3)cc2C(=O)N([C@H](C)CO)C[C@@H]1C	93.7% (active)
Cc1ccccc1S(=O)(=O)N1CC(=O)N2[C@H](CO)[C@H](c3ccc(C#CC4CC4)cc3)[C@@H]2C1	-7.36% (inactive)
Cc1ccc(S(=O)(=O)Nc2ccc3c(c2)C(=O)N([C@H](C)CO)C[C@@H](C)[C@H](CN(C)C(=O)Nc2ccc(C(F)(F)F)cc2)OCCCC[C@H](C)O3)cc1	54.1% (inactive)
C[C@@H]1CCCCO[C@H](CN(C)S(=O)(=O)c2cn(C)cn2)[C@@H](C)CN([C@@H](C)CO)C(=O)c2cc(NC(=O)c3ccncc3)ccc2O1	-1.88% (inactive)
O=C(CCl)Nc1ccc(Sc2ccc(NC(=O)CCl)cc2)cc1	87.7% (active)
CO[C@H]1O[C@H](CO)[C@@H](OC(=O)Nc2ccc(C(F)(F)F)cc2)[C@H](OC(=O)Nc2ccc3c(c2)OCO3)[C@H]1OC(=O)Nc1ccc2c(c1)OCO2	72.5% (active)
CC[C@H](C)[C@H]1CNC(=O)C(=O)N1CC1CCN(CCc2ccc(OC)c(OC)c2)CC1	5.58% (inactive)
COc1ccc2c3c([nH]c2c1)[C@H](CO)N(C(=O)Nc1ccc(F)cc1)CC31CCN(CC2CCOCC2)CC1	27.1% (inactive)
C[C@@H]1CN([C@H](C)CO)S(=O)(=O)c2ccc(C#CC3(O)CCCC3)cc2O[C@@H]1CN(C)C(=O)c1cccnc1	-6.88% (inactive)
C[C@@H]1CN([C@H](C)CO)S(=O)(=O)c2ccc(C#CC3CCCCC3)cc2O[C@H]1CN(C)C(=O)Cc1ccncc1	0.108% (inactive)
O=C(Nc1ccccc1)Nc1ccc2c(c1)[C@@H]1C[C@@H](CC(=O)N3CCCCC3)O[C@H](CO)[C@@H]1O2	-0.47% (inactive)
CO[C@@H]1CN(C)C(=O)c2ccc(NC(=O)C3CCC3)cc2OC[C@H](C)N(C(=O)CN(C)C)C[C@H]1C	-10.4% (inactive)
O=C(CN1CCOCC1)NCC[C@@H]1CC[C@@H](NC(=O)Nc2ccccc2)[C@H](CO)O1	-2.03% (inactive)
COCC#Cc1ccc2c(c1)O[C@@H](CN(C)Cc1cccnc1)[C@@H](C)CN([C@H](C)CO)S2(=O)=O	-14.2% (inactive)
O=C(NCC1CC1)[C@@H]1[C@@H](CO)[C@@H]2Cn3c(ccc(C4=CCCC4)c3=O)[C@H]1N2CCC(F)(F)F	-4.22% (inactive)

Structure (SMILES)	inhibition
CN1C[C@@H]2[C@H](c3ccccc31)[C@H](CO)N2C(=O)Nc1ccc(F)cc1	-2.1% (inactive)
CCC(=O)N(C)C[C@@H]1Oc2ncc(C#C[C@H](C)O)cc2C(=O)N([C@@H](C)CO)C[C@@H]1C	-26.1% (inactive)
CC(=O)c1cccc(-c2cnc3c(NC=O)cc(-c4cccc(C(=O)N(C)C)c4)cn23)c1	12.7% (inactive)
C[C@@H]1CN([C@H](C)CO)C(=O)Cc2cc(NC(=O)CCC(F)(F)F)ccc2O[C@@H]1CN(C)Cc1ccncc1	-1.08% (inactive)
C/C=C/c1cnc2c(c1)C(=O)N([C@@H](C)CO)C[C@@H](C)[C@@H](CN(C)C(=O)C1CCOCC1)O2	-0.814% (inactive)
O=C(C[C@@H]1CC[C@H]2[C@@H](COC[C@@H](O)CN2S(=O)(=O)c2cccc(Cl)c2)O1)N1CCCCC1	-3.53% (inactive)
C[C@@H]1CN([C@H](C)CO)C(=O)c2cccc(NS(=O)(=O)c3ccccc3)c2O[C@@H]1CN(C)Cc1ccc(C(=O)O)cc1	14.1% (inactive)
O=C(Cc1ccccc1)N1CC2(C1)[C@H](c1ccccc1)[C@@H](CO)N2C(=O)c1cccnc1	-7.25% (inactive)
O=C(C[C@H]1C[C@H]2c3cc(NC(=O)CC4CC4)ccc3O[C@H]2[C@H](CO)O1)NCc1ccccn1	-23.5% (inactive)
C[C@@H]1CN([C@@H](C)CO)C(=O)c2cc(-c3cncnc3)cnc2O[C@H]1CN(C)Cc1cncnc1	-3.91% (inactive)
C[C@@H]1CCCCO[C@H](CN(C)C(=O)C2CCCCC2)[C@@H](C)CN([C@@H](C)CO)C(=O)c2cc(NC(=O)Nc3ccccc3)ccc2O1	80.3% (active)
C[C@@H]1CCCCO[C@H](CN(C)C(=O)NC2CCCCC2)[C@H](C)CN([C@@H](C)CO)C(=O)c2cc(NC(=O)Nc3ccc(F)cc3)ccc2O1	52.5% (inactive)
COc1ccccc1N1CCN(/N=C\C(Br)=C\c2ccccc2)CC1	3.71% (inactive)
Cn1ccc(=Nc2ccc(NC(=O)c3ccc(N=c4ccn(C)c5ccc([N+](=O)[O-])cc45)cc3)cc2)cc1	79.6% (active)
COc1ccc(CN(C)C[C@@H]2OCCCC[C@@H](C)Oc3ccc(NC(=O)Nc4ccc(OC)cc4)cc3C(=O)N([C@@H](C)CO)C[C@@H]2C)cc1	-12.3% (inactive)
C[C@H]1CCCCO[C@H](CN(C)C)[C@@H](C)CN([C@@H](C)CO)C(=O)c2cc(NC(=O)CCCN(C)C)ccc2O1	-13.7% (inactive)
COc1cc(C2C(C(=O)Nc3ccccc3OC)=C(C)Nc3ncnn32)ccc1O (stereo unspecified)	24.6% (inactive)
C[C@@H]1CN([C@H](C)CO)C(=O)c2cc(NC(=O)C3CCCCC3)ccc2O[C@H]1CN(C)C(=O)Nc1ccccc1	9.45% (inactive)
C[C@@H]1CN([C@H](C)CO)C(=O)c2cccc(NC(=O)c3nc4ccccc4s3)c2O[C@H]1CN(C)Cc1ccccc1	-1.34% (inactive)
Cc1ccc(C(=O)Oc2ccc(C(=S)N3CCOCC3)cc2)cc1	-7.47% (inactive)
C=CCn1c(COc2cccc3cccnc23)nnc1SCC(=O)OC	21.9% (inactive)
C[C@H](CO)N1C[C@H](C)[C@@H](CN(C)Cc2ccncc2)Oc2ccc(NS(=O)(=O)c3ccc(Cl)cc3)cc2CC1=O	20.9% (inactive)
CN(O)C(=S)c1ccccc1	82% (active)
CCOC(=O)c1c(C)[nH]c(C(=O)OCC(=O)c2ccc(OC)cc2OC)c1C	-7.09% (inactive)
